Among the data in ChEMBL document CHEMBL1961873, “Compounds: GSK PKIS; Assays: Nanosyn kinase panel” (2012) are inhibition values, retold here.

In experiment [1] the target is T1, Inhibitor of nuclear factor kappa-B kinase subunit epsilon (Homo sapiens) (UniProt Q14164).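 Also: reported values are averaged percent inhibition figures against human IKKε.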
T1 sequence (whole entry): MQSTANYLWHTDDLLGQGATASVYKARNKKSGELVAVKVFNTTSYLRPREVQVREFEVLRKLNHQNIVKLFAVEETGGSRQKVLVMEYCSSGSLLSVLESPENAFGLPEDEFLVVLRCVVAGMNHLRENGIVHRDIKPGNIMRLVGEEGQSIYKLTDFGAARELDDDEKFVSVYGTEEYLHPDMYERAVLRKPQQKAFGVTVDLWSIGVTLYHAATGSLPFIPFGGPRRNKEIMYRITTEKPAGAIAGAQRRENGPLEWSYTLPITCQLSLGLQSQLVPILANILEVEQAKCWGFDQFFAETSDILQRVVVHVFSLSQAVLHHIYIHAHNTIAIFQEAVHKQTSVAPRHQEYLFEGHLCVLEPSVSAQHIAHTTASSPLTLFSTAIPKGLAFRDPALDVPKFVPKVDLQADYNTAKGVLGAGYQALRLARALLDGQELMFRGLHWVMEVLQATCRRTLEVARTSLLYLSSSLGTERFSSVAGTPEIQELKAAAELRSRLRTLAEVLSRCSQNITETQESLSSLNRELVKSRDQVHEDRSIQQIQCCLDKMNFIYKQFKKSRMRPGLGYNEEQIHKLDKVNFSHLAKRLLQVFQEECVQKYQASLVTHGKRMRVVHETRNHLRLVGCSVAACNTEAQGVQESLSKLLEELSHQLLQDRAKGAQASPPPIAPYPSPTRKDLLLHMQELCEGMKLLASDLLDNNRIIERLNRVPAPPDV
The settings on record: at 1 µM.

Experiment [2] concerns the target T2, Serine/threonine-protein kinase Nek1 (Homo sapiens) (UniProt Q96PY6).
T2 sequence (whole entry): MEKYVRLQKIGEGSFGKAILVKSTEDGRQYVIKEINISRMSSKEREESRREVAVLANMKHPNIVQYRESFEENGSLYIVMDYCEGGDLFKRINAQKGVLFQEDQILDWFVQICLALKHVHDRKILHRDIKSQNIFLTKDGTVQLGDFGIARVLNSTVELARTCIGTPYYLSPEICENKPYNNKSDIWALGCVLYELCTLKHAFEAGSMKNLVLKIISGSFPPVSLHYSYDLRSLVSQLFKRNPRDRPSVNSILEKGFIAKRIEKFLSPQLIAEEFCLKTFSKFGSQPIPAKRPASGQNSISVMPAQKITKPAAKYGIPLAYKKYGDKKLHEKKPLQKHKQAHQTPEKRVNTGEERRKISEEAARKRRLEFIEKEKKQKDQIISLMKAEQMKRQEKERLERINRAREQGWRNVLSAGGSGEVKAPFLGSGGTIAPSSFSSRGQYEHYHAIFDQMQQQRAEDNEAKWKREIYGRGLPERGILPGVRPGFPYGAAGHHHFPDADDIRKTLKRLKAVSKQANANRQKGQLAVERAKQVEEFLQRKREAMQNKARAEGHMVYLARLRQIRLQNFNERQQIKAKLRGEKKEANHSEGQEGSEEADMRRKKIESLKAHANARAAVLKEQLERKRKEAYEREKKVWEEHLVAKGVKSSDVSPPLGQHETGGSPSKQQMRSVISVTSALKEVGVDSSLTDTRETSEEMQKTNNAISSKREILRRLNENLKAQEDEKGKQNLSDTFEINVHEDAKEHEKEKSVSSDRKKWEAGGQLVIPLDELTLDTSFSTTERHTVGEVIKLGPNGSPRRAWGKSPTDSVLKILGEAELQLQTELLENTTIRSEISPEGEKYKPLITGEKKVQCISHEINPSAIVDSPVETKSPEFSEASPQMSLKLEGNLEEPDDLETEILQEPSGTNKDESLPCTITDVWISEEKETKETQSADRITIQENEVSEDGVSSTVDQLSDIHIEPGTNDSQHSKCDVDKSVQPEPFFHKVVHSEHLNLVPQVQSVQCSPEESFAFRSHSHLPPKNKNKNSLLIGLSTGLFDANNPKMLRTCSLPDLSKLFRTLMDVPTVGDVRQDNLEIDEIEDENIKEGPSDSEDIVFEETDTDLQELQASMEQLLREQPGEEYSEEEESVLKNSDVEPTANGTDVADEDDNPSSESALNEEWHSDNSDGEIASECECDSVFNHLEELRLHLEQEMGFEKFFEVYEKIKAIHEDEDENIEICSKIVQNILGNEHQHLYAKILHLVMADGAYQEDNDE
The settings on record: at 0.1 µM.

Experiment [3] concerns the target T2, Serine/threonine-protein kinase Nek1 (Homo sapiens). The settings on record: at 1 µM.
For experiment [4], the target named is T3, Serine/threonine-protein kinase Nek2 (Homo sapiens) (UniProt P51955).
T3 sequence (whole entry): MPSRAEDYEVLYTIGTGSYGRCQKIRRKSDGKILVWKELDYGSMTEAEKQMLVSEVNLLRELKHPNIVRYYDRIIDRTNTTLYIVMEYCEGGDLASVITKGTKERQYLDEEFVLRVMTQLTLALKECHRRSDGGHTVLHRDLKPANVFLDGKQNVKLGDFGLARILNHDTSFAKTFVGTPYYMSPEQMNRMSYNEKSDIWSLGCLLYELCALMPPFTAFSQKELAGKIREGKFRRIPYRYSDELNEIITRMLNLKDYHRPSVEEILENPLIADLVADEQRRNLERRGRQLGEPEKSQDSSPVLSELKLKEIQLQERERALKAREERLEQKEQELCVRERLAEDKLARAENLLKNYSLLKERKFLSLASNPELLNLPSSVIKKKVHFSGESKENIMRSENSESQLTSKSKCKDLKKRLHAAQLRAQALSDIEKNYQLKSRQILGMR
The settings on record: at 0.1 µM.

For experiment [5], the target named is T3, Serine/threonine-protein kinase Nek2 (Homo sapiens). The settings on record: at 1 µM.
Experiment [6] deals with Serine/threonine-protein kinase Nek6 (Homo sapiens) (UniProt Q9HC98). The settings on record: at 0.1 µM.
Sequence of Serine/threonine-protein kinase Nek6 (Homo sapiens) (Q9HC98 whole entry): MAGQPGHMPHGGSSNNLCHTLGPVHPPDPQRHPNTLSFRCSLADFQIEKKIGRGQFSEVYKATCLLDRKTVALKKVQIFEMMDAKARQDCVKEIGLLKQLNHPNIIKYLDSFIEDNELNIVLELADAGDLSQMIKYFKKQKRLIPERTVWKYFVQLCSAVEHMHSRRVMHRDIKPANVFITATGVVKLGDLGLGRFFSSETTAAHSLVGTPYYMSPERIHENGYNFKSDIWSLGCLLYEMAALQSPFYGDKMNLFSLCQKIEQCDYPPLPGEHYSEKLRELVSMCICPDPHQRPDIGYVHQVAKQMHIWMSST
Experiment [7] has the same target. The settings on record: at 1 µM.
In experiment [8] the target is Serine/threonine-protein kinase Nek7 (Homo sapiens) (UniProt Q8TDX7). The settings on record: at 0.1 µM.
Sequence of Serine/threonine-protein kinase Nek7 (Homo sapiens) (Q8TDX7 whole entry, looked up): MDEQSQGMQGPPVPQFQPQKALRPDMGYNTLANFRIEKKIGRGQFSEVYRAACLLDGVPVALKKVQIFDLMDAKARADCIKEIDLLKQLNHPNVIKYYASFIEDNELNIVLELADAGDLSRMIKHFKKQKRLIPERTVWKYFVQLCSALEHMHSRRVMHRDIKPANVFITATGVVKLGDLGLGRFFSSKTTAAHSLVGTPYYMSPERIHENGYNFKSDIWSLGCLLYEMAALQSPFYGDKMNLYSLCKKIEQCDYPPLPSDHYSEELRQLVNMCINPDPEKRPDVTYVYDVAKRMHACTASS
The target is the same in experiment [9]. The settings on record: at 1 µM.
Experiment [10] deals with T4, Serine/threonine-protein kinase Nek9 (Homo sapiens) (UniProt Q8TD19).
T4 sequence (whole entry): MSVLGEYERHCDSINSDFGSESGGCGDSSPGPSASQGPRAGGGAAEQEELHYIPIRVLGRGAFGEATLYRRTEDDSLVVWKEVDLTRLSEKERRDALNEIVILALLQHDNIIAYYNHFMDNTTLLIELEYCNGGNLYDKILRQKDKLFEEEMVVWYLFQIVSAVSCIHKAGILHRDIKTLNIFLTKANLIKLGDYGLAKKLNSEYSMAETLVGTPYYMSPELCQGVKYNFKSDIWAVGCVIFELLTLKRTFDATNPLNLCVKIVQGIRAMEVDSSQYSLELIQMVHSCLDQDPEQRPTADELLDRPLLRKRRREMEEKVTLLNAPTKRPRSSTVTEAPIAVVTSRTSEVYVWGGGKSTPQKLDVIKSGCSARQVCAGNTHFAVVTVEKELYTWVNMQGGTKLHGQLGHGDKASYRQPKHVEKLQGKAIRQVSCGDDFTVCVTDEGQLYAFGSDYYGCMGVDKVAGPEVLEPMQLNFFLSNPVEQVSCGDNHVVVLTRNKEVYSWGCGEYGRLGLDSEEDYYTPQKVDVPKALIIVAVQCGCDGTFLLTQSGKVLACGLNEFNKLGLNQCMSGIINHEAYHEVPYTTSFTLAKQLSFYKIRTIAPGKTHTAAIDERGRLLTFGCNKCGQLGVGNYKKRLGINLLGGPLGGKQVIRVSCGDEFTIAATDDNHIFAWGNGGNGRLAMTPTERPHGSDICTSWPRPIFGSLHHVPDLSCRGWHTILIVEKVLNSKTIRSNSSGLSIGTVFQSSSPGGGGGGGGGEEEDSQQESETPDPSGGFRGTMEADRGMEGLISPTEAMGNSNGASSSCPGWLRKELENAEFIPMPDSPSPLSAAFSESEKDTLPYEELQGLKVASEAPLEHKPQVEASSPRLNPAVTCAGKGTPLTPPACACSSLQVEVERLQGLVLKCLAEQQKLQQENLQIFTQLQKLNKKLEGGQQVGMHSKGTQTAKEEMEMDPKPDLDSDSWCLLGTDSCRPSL
The settings on record: at 0.1 µM.

Experiment [11] addresses T4, Serine/threonine-protein kinase Nek9 (Homo sapiens). The settings on record: at 1 µM.
Experiment [12] addresses Serine/threonine-protein kinase PLK1 (Homo sapiens) (UniProt P53350). The settings on record: at 0.1 µM.
Experiment [13] shares this target. The settings on record: at 1 µM.
The target of experiment [14] is T5, Dual specificity protein kinase TTK (Homo sapiens) (UniProt P33981).
T5 sequence (whole entry): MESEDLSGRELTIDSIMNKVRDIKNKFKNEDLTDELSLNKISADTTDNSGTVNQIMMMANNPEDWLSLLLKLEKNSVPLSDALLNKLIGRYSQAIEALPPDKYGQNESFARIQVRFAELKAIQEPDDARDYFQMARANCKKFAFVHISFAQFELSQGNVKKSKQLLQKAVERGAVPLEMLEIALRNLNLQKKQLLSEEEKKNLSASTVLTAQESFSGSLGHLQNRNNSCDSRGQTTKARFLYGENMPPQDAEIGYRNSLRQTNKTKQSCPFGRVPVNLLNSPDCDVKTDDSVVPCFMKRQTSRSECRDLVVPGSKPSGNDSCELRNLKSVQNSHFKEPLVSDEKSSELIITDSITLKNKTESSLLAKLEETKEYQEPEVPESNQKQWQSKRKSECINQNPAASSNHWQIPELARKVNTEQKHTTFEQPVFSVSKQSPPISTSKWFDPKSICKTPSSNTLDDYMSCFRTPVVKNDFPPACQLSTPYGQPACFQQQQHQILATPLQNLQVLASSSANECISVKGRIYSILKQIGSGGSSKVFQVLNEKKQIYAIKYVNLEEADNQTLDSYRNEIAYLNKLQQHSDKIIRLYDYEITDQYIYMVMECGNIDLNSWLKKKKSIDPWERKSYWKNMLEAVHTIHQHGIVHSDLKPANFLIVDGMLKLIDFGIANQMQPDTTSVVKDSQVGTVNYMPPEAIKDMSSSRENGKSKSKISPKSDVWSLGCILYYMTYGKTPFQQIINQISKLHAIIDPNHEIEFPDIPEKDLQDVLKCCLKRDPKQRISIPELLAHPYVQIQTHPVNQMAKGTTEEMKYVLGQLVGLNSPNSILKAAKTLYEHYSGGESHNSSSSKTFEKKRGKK
The settings on record: at 0.1 µM.

In experiment [15] the test system is T6, Receptor-type tyrosine-protein kinase FLT3 (Homo sapiens), P36888 [D835Y].
T6 sequence (whole entry): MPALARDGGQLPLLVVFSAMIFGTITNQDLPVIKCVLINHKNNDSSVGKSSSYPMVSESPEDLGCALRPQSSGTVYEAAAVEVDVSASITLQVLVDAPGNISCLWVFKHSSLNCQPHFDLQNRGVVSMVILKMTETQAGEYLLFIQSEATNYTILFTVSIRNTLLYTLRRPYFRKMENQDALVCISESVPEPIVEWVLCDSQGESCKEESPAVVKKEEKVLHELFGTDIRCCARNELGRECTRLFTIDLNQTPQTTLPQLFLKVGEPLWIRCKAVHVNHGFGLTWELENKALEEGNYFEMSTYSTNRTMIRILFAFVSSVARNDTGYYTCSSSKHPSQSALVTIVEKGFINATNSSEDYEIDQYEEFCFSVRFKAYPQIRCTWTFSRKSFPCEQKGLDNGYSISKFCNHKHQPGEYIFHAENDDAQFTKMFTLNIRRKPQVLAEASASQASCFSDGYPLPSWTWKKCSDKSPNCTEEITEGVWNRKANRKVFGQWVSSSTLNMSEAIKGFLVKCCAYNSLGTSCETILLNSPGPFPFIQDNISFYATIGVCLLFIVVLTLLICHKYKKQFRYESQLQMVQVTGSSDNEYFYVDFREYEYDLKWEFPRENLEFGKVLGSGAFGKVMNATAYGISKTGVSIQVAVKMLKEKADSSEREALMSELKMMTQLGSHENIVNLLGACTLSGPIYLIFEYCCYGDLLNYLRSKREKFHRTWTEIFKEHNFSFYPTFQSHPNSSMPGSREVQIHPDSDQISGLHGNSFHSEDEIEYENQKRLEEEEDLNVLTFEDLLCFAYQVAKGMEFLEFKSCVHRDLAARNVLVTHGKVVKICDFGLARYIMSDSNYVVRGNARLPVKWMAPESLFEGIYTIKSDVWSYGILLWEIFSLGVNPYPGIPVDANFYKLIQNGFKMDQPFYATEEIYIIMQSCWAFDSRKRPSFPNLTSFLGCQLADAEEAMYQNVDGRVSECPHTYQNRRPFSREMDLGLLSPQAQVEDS
The settings on record: at 1 µM.

Experiment [16] deals with Vascular endothelial growth factor receptor 3 (Homo sapiens) (UniProt P35916). The settings on record: at 0.1 µM.
Sequence of Vascular endothelial growth factor receptor 3 (Homo sapiens) (P35916 whole entry): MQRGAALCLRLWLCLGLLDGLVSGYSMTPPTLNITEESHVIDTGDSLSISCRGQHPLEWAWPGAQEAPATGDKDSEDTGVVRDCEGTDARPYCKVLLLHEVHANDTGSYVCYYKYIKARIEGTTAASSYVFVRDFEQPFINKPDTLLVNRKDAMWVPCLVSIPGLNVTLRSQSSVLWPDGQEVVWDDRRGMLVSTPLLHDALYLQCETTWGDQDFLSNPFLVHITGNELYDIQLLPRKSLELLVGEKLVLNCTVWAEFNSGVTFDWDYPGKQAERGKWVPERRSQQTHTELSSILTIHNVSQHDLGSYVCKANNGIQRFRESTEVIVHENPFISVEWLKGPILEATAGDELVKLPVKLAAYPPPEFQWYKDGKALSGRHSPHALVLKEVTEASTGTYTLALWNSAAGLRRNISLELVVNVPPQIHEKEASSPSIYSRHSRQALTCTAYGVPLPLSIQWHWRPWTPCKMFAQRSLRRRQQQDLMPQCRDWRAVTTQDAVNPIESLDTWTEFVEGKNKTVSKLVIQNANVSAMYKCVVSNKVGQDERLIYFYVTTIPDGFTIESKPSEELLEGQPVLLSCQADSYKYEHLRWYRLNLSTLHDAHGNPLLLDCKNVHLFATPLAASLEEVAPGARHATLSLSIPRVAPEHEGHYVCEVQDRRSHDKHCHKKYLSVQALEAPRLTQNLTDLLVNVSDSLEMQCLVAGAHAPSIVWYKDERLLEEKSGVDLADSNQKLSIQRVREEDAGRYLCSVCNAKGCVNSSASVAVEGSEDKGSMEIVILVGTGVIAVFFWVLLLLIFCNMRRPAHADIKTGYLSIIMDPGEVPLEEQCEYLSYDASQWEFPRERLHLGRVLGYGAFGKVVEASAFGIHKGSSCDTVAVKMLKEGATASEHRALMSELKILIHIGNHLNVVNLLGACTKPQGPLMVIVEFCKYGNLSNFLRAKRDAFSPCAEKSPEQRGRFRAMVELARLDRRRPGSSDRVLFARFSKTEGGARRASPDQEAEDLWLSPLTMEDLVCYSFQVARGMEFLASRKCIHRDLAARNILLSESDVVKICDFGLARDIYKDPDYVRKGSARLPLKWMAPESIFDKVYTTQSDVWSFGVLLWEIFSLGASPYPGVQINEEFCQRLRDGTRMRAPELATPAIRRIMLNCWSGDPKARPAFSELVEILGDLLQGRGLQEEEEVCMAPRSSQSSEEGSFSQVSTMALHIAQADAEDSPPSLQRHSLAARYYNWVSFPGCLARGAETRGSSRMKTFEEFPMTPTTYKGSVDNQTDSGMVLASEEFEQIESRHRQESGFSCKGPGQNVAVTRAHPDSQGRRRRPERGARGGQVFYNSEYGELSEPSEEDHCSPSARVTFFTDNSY
The target is the same in experiment [17]. The settings on record: at 1 µM.
Experiment [18] addresses Macrophage colony-stimulating factor 1 receptor (Homo sapiens) (UniProt P07333). The settings on record: at 0.1 µM.
The target is the same in experiment [19]. The settings on record: at 1 µM.
Experiment [20] addresses Tyrosine-protein kinase Fyn (Homo sapiens) (UniProt P06241). The settings on record: at 0.1 µM.

By inhibition is commonly meant the relative decrease from the control value, in per cent.

Sequence of Serine/threonine-protein kinase PLK1 (Homo sapiens) (P53350 whole entry): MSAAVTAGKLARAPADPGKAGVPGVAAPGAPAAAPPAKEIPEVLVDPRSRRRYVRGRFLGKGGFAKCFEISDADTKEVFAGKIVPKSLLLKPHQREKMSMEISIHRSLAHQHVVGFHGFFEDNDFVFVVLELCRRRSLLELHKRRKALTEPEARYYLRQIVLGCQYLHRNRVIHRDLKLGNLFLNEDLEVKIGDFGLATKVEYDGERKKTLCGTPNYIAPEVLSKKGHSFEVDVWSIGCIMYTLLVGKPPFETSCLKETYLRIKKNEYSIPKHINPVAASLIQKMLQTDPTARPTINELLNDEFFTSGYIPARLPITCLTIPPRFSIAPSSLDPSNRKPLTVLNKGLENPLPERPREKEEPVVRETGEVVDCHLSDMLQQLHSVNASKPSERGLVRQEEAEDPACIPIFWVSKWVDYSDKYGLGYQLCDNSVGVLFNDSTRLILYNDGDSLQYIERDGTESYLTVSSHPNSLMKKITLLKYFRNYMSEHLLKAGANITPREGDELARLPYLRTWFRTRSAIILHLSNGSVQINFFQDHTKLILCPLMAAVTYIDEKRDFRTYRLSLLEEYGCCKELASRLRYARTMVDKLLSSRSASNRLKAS
Sequence of Macrophage colony-stimulating factor 1 receptor (Homo sapiens) (P07333 whole entry): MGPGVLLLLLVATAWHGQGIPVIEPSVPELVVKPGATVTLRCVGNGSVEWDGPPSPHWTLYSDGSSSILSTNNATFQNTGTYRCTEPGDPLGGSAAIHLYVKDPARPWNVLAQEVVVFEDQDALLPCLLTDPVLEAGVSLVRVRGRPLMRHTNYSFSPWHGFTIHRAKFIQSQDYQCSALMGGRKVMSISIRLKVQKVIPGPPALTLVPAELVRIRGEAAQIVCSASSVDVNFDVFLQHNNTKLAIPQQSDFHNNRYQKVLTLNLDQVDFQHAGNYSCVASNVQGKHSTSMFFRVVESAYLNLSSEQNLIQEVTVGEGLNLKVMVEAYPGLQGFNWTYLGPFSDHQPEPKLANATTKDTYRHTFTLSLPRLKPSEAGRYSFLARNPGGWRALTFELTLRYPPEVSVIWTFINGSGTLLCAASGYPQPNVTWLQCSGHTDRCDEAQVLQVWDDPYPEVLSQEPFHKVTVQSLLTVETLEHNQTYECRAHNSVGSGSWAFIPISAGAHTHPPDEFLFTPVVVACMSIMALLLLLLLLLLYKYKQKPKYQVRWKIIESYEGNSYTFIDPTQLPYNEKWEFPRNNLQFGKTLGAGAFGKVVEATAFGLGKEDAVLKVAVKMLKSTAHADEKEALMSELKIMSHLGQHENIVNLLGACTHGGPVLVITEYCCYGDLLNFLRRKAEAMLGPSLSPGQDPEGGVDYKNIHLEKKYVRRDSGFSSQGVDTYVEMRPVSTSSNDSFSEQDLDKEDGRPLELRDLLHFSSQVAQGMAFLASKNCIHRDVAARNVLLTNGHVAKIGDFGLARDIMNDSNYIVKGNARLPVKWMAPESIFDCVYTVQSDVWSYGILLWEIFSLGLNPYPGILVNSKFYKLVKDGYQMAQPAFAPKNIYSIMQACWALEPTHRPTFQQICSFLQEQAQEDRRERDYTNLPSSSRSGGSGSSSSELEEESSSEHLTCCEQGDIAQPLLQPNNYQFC
Sequence of Tyrosine-protein kinase Fyn (Homo sapiens) (P06241 2-537 limits assumed): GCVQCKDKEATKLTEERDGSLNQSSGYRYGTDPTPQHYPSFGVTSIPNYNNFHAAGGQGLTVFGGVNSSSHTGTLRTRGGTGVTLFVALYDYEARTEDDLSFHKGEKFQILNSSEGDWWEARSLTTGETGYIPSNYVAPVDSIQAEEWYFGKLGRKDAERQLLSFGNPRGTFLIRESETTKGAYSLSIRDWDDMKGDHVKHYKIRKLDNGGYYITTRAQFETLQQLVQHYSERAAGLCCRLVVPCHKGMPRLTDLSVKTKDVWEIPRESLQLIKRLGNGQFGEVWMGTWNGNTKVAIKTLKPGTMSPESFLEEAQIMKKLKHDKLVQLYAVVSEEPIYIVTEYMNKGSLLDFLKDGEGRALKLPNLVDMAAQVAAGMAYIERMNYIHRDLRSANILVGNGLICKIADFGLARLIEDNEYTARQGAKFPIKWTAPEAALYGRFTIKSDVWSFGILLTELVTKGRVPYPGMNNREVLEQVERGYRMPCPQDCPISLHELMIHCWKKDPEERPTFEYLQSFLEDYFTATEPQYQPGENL

For `NS(=O)(=O)c1ccc(N/N=C2\C(=O)Nc3ccc(-c4cnco4)cc32)cc1`, the inhibition in [1] was 26.5%; in [2], 0.9%; in [3], -0.1%; in experiment [4] it was 2.64%; in experiment [5], 1.79%; in experiment [6], 1.55%. The inhibition in experiment [7] was 1.55%; in experiment [8], 2.6%; in [9], 8.73%; in experiment [10] it was 2.34%; in experiment [11] it was 7.27%; in experiment [12], 3.71%. Besides, the inhibition in [13] was 3.38%; in [14], 15.1%; in [15], 73.1%; in experiment [16], -4.32%; in experiment [17], 25.8%; in experiment [18], 4.76%. The inhibition in experiment [19] is 27.8%; in [20] it was -0.9%.
Consider `O=C1NC(=O)C(c2cccc(Cl)c2)=C1Nc1ccc(Cl)c(C(=O)O)c1`, for which the inhibition came to 6.69% in experiment [1]; 2.39% in experiment [2]; 1.69% in experiment [3]; 3.91% in experiment [4]; 3.63% in experiment [5]; 2.53% in [6]. For the same molecule, the inhibition in [7] was 5.19%; in experiment [8], 2.65%; in experiment [9], 1.25%; in experiment [10], -5.63%; in [11] it was 2.04%; in [12], 4.93%. In addition, the inhibition was 2.75% in experiment [13]; 5.47% in experiment [14]; -3.79% in experiment [15]; 3.32% in experiment [16]; 12.2% in experiment [17]; -0.3% in [18]. Further, the inhibition in experiment [19] is 10.7%; in experiment [20], 0.43%.
